From PubChem BioAssay
A selection: hits, their analogues and other compounds. The true share with any hit is near 8.8%.
HT1080NT lethal: qHTS for induction of synthetic lethality in tumor cells producing 2HG: qHTS for the HT-1080-NT fibrosarcoma cell line. hit rate 1.6% among 360,000. HT-1080-NT fibrosarcoma viability, CellTiter-Glo ATP luminescence, 48 h. AID 686970, 2013. Potency, µM (top dose mostly 46.1 µM), without a hit: at the highest dose activity, negative = less viability, usual class: cytotoxic;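 further: NT is the 2HG producing partner of a matched IDH1 knockdown line; potency means the concentration at half of the fitted maximal effect; 0% = DMSO-treated cells and -100% = media-only wells without cells; nearly all actives have a fitted effect of over 55% in size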
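Viability of the 2HG-overproducing fibrosarcoma line after 48 hours of compound exposure at 37 degrees C was determined by luminescence with CellTiter-Glo, and concentration-effect curves were then fitted and categorized.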
KB-V1 MDR tox: qHTS assay for MDR1-selective chemotherapeutics: Primary screen using the drug-selected MDR subline cells KB-V1; KB-V1 MDR cells viability, CellTiter-Glo, 72 h; Potency, µM (doses to about 46.1 µM), usual class: cytotoxic; hit rate 3.4% among 400,000; AID 1347076, 2019; further: potency means the concentration at half of the fitted maximal effect; nearly all actives have a fitted effect of over 60% in size
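Compound-treated KB-V1 multidrug-resistant cells, 72 h, 37 degrees C; viability by CellTiter-Glo. Fitted qHTS curves give the values.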
KB-3-1 cytotox: qHTS assay for MDR1-selective chemotherapeutics: Primary screen using the parental adenocarcinoma cell KB-3-1. KB-3-1 viability, CellTiter-Glo ATP luminescence, 72 h. Potency, µM (titrated, usually from 46.1 µM), usual class: cytotoxic. hit rate 1.4% among 400,000. AID 1347075, 2019; further: potency means the concentration at half of the fitted maximal effect; nearly all actives have a fitted effect of over 60% in size
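KB-3-1 cells, DMEM (no phenol red) + 10% FBS; compound by pin transfer, 72 h, 37 °C. Readout: CellTiter-Glo luminescence after 10 min. Data normalized, curve-fitted.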
IL-1B inflam inh: qHTS for Inhibitors of Inflammasome Signaling: IL-1-beta AlphaLISA Primary Screen | hit rate 4.7% among 360,000 | THP-1 LPS/ATP IL-1B secretion, AlphaLISA, 16 h; active compounds read low | AID 743279, 2014 | activity change, % at 57.5 µM; in the data active means activity change below about -50%; inconclusive means mostly about -30% to -49%
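Secreted IL-1B measured by AlphaLISA bead assay after 16 h compound exposure of THP-1 cells; compounds (final up to 57.5 uM) added 1 h before LPS (250 ng/mL) and ATP (1.25 mM) stimulation; lower signal means less secretion.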
HT1080 IDH1KD tx: qHTS for induction of synthetic lethality in tumor cells producing 2HG: qHTS for the HT-1080-IDH1KD cell line. Potency, µM (doses to about 46.1 µM), inactives show at the top dose activity, negative = toxicity, usual class: cytotoxic. HT-1080 IDH1 knockdown viability, ATP luminescence, 48 h. hit rate 2% among 360,000. AID 686971, 2013;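 further: potency means the concentration at half of the fitted maximal effect; 0% = DMSO wells and -100% = cell-free medium wells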
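Cytotoxicity counter-line: IDH1KD HT-1080, 48 h, CellTiter-Glo. Curves classed by r2, magnitude and activity.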
An asterisk follows results filed as active; i = inactive; u = inconclusive; x = no result given; [ ] = remark or other dose. Unless noted, the call rests on the fitted dose curve; in most records, active means well fitted curve in the direction sought with a large enough effect; inconclusive means small, poorly fitted or top-dose-only effect, or another doubt; inactive means no such curve, though single readings can be large; an effect the other way counts as inactive or inconclusive. Unless noted, on the % scale 0 is the no-effect control and ±100 the full control effect.

SMILES	HT1080NT lethal	KB-V1 MDR tox	KB-3-1 cytotox	IL-1B inflam inh	HT1080 IDH1KD tx
CCOC(=O)c1c(NC(=O)C2c3ccccc3Oc3ccccc32)sc(C)c1C	x	i	i	x	x
COc1ccccc1NC(=O)/C(=C/c1cccc([N+](=O)[O-])c1)c1ccccc1	0%	5.8µM*	i	-3	10%
O=S(=O)(c1ccc2oc3ccccc3c2c1)N1CCOCC1	-9%	16µM*	i	-8	-14%
Cc1nc2c(=O)n(C)c(=O)n(C)c2nc1Cl	9.2µM*	u	15µM*	-99*	5.8µM*
NS(=O)(=O)c1ccc(NC(=S)NC(=O)c2ccc(Br)o2)cc1	14%	i	i	0	-7%
O=C(Nc1ccc(-c2nc3ccccc3[nH]2)cc1)c1ccc2c(c1)OCCO2	x	i	u	x	x
NC(CCc1ccccc1)c1csc(NC(=O)NCC2CCCCC2)n1 (configuration not stated)	16µM*	u	u	u	u
CCOc1cc(/C=N/O)ccc1OCC(=O)Nc1cccc(C)c1	10%	13µM*	i	-3	25%
O=C(COC(=O)c1ccccc1)Nc1ccc2[nH]c(=O)[nH]c2c1	19%	u	i	31	15%
COc1ccc(NC(=O)c2cc(C)nc3c2c(C)nn3-c2ccc(C)cc2)cc1OC	x	i	i	x	x
CNc1nc(SCc2ccccc2Cl)nc2c1CCCC2	u	u	i	-18	33µM*
CC(=O)c1sc(NC(=O)CCS(=O)(=O)c2ccc(F)cc2)nc1C	u	i	i	-94*	u
Cc1ccc(NC(=O)CN2C(=O)COc3ccc(S(=O)(=O)NC4CCCC4)cc32)c(Cl)c1	x	i	i	x	x
CCOC(=O)c1cnc(SCc2cccc3ccccc23)nc1N	-8%	18µM*	u	14	u
CCOc1cccc(N(C(=O)C2COc3ccccc3O2)C(C(=O)NC2CCCCC2)c2ccc(O)cc2)c1 (configuration not stated)	-14%	i	i	-4	-20%
CC(C)N1CCc2c(sc(NC(=O)CCS(=O)(=O)c3ccccc3)c2C#N)C1	-14%	x	x	-12	1%
CCOc1ccc2c(c1)C(C)=CC(C)(C)N2S(=O)(=O)c1ccc(NC(C)=O)cc1	3.7µM*	1.3µM*	1.6µM*	66	1.8µM*
CC(C)CC(N)c1csc(Nc2ccc(C(=O)c3ccccc3)cc2)n1 (configuration not stated)	u	u	i	-59*	-21%
CC(=O)Nc1ccc(-c2ccnc3c2CC(C)(C(=O)Nc2ccc(Cl)cc2)O3)cc1 (configuration not stated)	u	u	u	-53*	u
CCCOc1ccc(/C=N/NC(=O)CSCc2ccc([N+](=O)[O-])cc2)cc1OCC	8%	16µM*	i	-16	9%
N#Cc1c(Cl)nsc1NN	u	i	i	-64*	u
COc1ccc(C(NC(=O)C2CCN(CCOc3ccc(Cl)cc3Cl)CC2)c2ccccc2C)cn1 (configuration not stated)	-7%	u	u	-1	23%
Cc1cccc(NC(=O)Cn2cc(S(=O)(=O)c3ccc(F)cc3)c(=O)c3cc4c(cc32)OCO4)c1	x	i	i	x	x
O=C(N/N=C/c1ccc([N+](=O)[O-])s1)C(O)c1ccccc1 (configuration not stated)	u	i	u	-8	u
Cc1ccnc(NC(=O)C2CCN(S(=O)(=O)c3cccc4nsnc34)CC2)c1	1%	i	i	-53*	4%
SMILES	HT1080NT lethal	KB-V1 MDR tox	KB-3-1 cytotox	IL-1B inflam inh	HT1080 IDH1KD tx
O=C(Cc1csc(NC(=O)c2ccccc2)n1)NO	u	i	i	-58*	u
O=C(/C=C/c1ccccc1[N+](=O)[O-])c1ccccc1Br	u	u	u	-104*	21µM*
CC[C@]12c3[nH]c4cc(-c5ccco5)ccc4c3CCN1C(=O)[C@@H](CC(=O)NC/C=C(\C)CCC=C(C)C)C[C@@H]2C(=O)N1CCN(C(=O)c2ccco2)CC1	-20%	u	u	u	u
CC(=O)Nc1ccc(C(=O)N/N=C/c2ccccc2OCc2ccccc2)cc1	16µM*	i	u	13	21µM*
Cc1c(-c2ccccc2)c(-c2ccc(OCCN(C)C)cc2)n2ccccc12	-7%	i	i	-59*	-20%
Cc1sc2nc(CSCC(=O)NC3(C#N)CCCCC3)[nH]c(=O)c2c1C	-1%	i	i	-4	-4%
O=C1CCCC2=C1C(c1cccc(Br)c1)n1nc(-c3ccco3)nc1N2 (configuration not stated)	11%	i	i	-94*	3%
CCc1ccc2[nH]c(=O)c(CN(CCCN3CCOCC3)C(=O)Nc3cccc(Cl)c3)cc2c1	u	u	u	-62*	u
COc1ccc(-n2nnc3c(=O)n(CC(=O)Nc4cc(C)on4)cnc32)cc1OC	u	i	i	12	-24%
Cc1ccc2[nH]c(=O)c3cc(C(=O)NCCC(C)C)sc3c2c1	u	i	i	-25	22%
Cc1ccc(C(=O)N/C(=C\c2ccc(-c3cccc([N+](=O)[O-])c3)o2)C(=O)NCCCN(C)C)cc1	18µM*	i	u	-68*	15µM*
CC1CC(C)CN(CCC(=O)Nc2ccc(Br)cc2)C1 (configuration not stated)	-6%	i	i	-54*	-4%
N#Cc1cn(-c2cccc(C(F)(F)F)c2)c(=O)[nH]c1=O	-14%	i	i	27	-16%
Cc1ccc(S(=O)(=O)NCCC(=O)Nc2ccc(Cl)c(Cl)c2)cc1	-22%	15µM*	u	-10	u
CN(Cc1ccccc1)C(=O)c1csc([C@H]2C[C@H](O)[C@@H](CO)O2)n1	15%	i	i	5	3%
Clc1ccc(-c2nnc(-c3ccco3)nc2N2CCCCC2)cc1	8%	18µM*	i	-24	12%
c1ccc(-c2nnc3nc(N4CCCCC4)nc(N4CCCCC4)n23)cc1	20%	18µM*	u	-10	9%
COC(=O)c1ccc(NC(=O)COc2ccc(S(=O)(=O)N3CCCCC3)cc2)cc1	-7%	5.2µM*	i	21	-27%
O=C(/C=C/c1ccc([N+](=O)[O-])s1)N1CCCC1	u	u	u	7	-19%
O=C(CSc1ccc([N+](=O)[O-])cc1)Nc1cccc(S(=O)(=O)N2CCOCC2)c1	3%	u	i	-68*	0%
